# Screening results from PubChem BioAssay.
# KCNH2 3.1 inh = inhibitors of human KCNH2 3.1 potassium channel isoform | U2OS KCNH2 3.1, thallium flux FluxOr; active compounds read low | activity change, % (tested at about 1.8 µM) | AID 720553 | hit rate 0.95% among 340,000;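 active = maximum activity change below -70%; inconclusive = maximum activity change from -70% to -50%; inactive = maximum activity change above -50%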;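 also: thallium influx rate constant from kinetic fluorescence after stimulation buffer; % is scaled to controls: 0 for no effect and ±100 for the full control effect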
#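 We transduce U2OS cells with the mutant 3.1 virus, culture them overnight, load FluxOr with Red40 quencher for 45 min, then add stimulation buffer and read kinetically for 2 min to derive a normalized rate constant.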
# EPAC1 ag = EPAC1 (human) agonism | O95398 | EPAC1 agonist qHTS, biochemical assay; response scale: 100% = response to 6.5 mM cAMP | Potency, µM (titrated, usually from 154 µM), for the others: at the top dose activation, actives largely listed as activators | hit rate 0.073% among 360,000 | AID 720707; also: potency is read from the fitted curve at half-maximal effect; nearly all actives have a fitted effect of over 60% in size
#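 Nucleotide exchange by EPAC1 (100 nM) on Rap1B–BODIPY-GDP (250 nM) in the presence of 50 uM GDP is tracked fluorescently at 480/540 nm over 30 min. Signals are normalized to a 6.5 mM cAMP control.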
# hERG WT inh = inhibitors of human wildtype KCNH2 potassium channel; Q12809; U2OS, BacMam KCNH2, thallium flux FluxOr; active compounds read low; activity change, % at 1.84 µM; hit rate 0.37% among 340,000; AID 720551;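 active = maximum activity change below -70%; inconclusive = maximum activity change between -70% and -50%; inactive = maximum activity change above -50%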; also: % is scaled to controls: 0 for no effect and ±100 for the full control effect
#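 U2OS cells were transduced with wild-type KCNH2 virus (2.03 x 10^8 / mL) for 4 h at room temperature, then cultured overnight at 37 C. Thallium flux was read with FluxOr dye. Rate constants were normalized to DMSO controls.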
# EPAC1 antagonist = EPAC1 (human) antagonism; hit rate 0.14% among 360,000; EPAC1 GEF assay, Rap1b-BODIPY-GDP exchange fluorescence; Potency, µM (series often up to 115 µM), inactives show at the top dose activity change, negative = inhibition, most hits filed as inhibitors;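 also: potency is read from the fitted curve at half-maximal effect; plate controls were vehicle for no effect and positive control for full effect; nearly all actives have a fitted effect of over 50% in size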
# EPAC2 ag = activates human EPAC2 exchange factor | Q8WZA2 | EPAC2 activation, biochemical qHTS; response scale: 100% = 6.5 mM cAMP response | Potency, µM (doses to about 154 µM), inactives show at the highest dose activation, actives largely listed as activators | hit rate 0.079% among 360,000 | AID 720711; also: potency is read from the fitted curve at half-maximal effect; nearly all actives have a fitted effect of over 50% in size
# Target sequence (Q8WZA2 whole entry, looked up): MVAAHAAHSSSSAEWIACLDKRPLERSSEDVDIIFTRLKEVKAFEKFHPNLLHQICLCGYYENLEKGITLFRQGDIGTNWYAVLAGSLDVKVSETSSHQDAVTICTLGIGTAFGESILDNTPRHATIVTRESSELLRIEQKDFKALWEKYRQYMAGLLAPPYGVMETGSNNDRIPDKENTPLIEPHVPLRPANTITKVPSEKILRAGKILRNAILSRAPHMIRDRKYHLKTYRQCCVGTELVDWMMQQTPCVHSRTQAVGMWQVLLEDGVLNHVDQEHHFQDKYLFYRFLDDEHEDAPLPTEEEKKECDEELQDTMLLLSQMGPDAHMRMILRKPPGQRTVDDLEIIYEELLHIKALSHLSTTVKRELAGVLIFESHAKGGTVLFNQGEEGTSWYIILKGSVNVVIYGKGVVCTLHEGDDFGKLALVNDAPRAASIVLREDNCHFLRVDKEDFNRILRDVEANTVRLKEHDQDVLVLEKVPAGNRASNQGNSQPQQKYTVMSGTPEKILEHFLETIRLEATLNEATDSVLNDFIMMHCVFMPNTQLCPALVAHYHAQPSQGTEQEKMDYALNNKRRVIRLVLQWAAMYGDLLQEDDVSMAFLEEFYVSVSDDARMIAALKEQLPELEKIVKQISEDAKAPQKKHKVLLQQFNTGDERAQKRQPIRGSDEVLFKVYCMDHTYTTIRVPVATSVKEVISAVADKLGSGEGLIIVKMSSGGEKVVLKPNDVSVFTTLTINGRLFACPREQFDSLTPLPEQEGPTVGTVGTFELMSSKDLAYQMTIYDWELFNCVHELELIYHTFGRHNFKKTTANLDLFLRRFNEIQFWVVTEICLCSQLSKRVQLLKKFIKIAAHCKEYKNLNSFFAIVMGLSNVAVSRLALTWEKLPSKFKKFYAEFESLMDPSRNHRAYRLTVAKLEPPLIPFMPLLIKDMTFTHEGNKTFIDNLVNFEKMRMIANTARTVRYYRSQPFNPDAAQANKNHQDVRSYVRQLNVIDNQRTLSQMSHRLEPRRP
#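 In this primary screen, activation is scored as increased exchange of BODIPY-GDP from Rap1B by 100 nM EPAC2, with 50 uM GDP as competitor. Signal is normalized to the 6.5 mM cAMP agonist control.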
# EPAC2 antagonist = blocks human EPAC2 exchange factor. Potency, µM (series often up to 114 µM), for the others: at the top dose activity, negative = inhibition, most hits filed as inhibitors. EPAC2 GEF exchange of Rap1B-BODIPY-GDP, fluorescence. hit rate 0.18% among 360,000; also: potency is read from the fitted curve at half-maximal effect; % is scaled to controls: 0 for no effect and ±100 for the full control effect; nearly all actives have a fitted effect of over 45% in size
# The depositor's hits bear a star; i = inactive; u = inconclusive; x = not tested or not shown. A selection: hits, their analogues and other compounds. The true share with any hit is near 1.4%. Unless noted, calls follow the shape of the dose curve; as a rule, active = well fitted curve in the direction sought with a large enough effect; inconclusive = small, poorly fitted or top-dose-only effect, or another doubt; inactive = no such curve, though single readings can be large; an effect the other way counts as inactive or inconclusive.
SMILES,KCNH2 3.1 inh,EPAC1 ag,hERG WT inh,EPAC1 antagonist,EPAC2 ag,EPAC2 antagonist
Fc1ccc(Cn2nnnc2CN2CCC(n3nnc4cc(C(F)(F)F)ccc43)CC2)cc1,-98.2*,-6.8%,-22.0,-5.5%,4.1%,-28.9%
CS(=O)(=O)c1ccc(C2=C(CNC(=O)c3ccc([N+](=O)[O-])cc3)[C@H]3CC[C@@H](C2)N3CCOc2ccccc2)cc1,-110.5*,-0.3%,-91.9*,-4.7%,9.8%,-2.8%
O=S1(=O)CC2(N3CCOCC3)CCCCC21 (stereo unspecified),-94.0*,0.6%,-14.7,-1.0%,1.4%,-3.1%
C[C@@]12CC[C@@H](c3cc4c(cc3C1)OCO4)N2c1ccccc1,x,9.1%,x,15.2%,10.3%,-22.2%
CC[C@@]1(C(=O)OC)N[C@H](CN(C)C(=O)Nc2ccc(OC)cc2)[C@@H]2C(=O)N(Cc3ccccc3)C(=O)[C@@H]21,-1.1,3.6%,3.2,-0.9%,u,-1.7%
COc1cc(Cl)c(C)cc1NC(=O)CCCn1c(=O)oc2ccccc21,2.8,3.1%,2.5,u,4.5%,-15.0%
Clc1ccc(C(OCCN2CCCCC2)c2ccccc2)cc1 (stereo unspecified),-101.7*,-22.9%,-17.4,-3.2%,-3.4%,-5.3%
Oc1c(Br)c(Br)c(Br)c(Br)c1Br,-1.8,-14.4%,-15.0,70.8µM*,-6.1%,20µM*
O=[N+]([O-])c1cccc(CN2CCN(Cc3ccc(Cl)cc3)CC2)c1,-83.6*,-12.2%,-8.8,-12.7%,7.7%,-0.2%
NC(Cc1ccc(F)cc1)c1csc(Nc2ncccn2)n1 (stereo unspecified),x,7.8%,x,-1.3%,7.7%,7.0%
CN1CC(C(=O)c2ccc([N+](=O)[O-])cc2)C(c2ccc(Cl)cc2)C1 (stereo unspecified),-72.8*,14.0%,-13.4,14.1%,8.4%,-2.4%
CC(Cc1ccccc1)NCc1ccccc1O (stereo unspecified),11.0,-2.0%,3.2,2.8%,2.2%,-4.2%
C[C@]12CC[C@H](O)C[C@H]1CC[C@@H]1[C@@H]2C[C@@H](O)[C@]2(C)[C@@H](C3=CC(=O)OC3)CC[C@]12O,-15.4,-13.1%,2.0,13.6%,-9.1%,0.0%
CN1/C(=C\C=C2C(=O)NC(=O)NC2=O)C(C)(C)c2ccccc21,2.9,u,-4.5,14.6%,10.0%,11.8%
CSc1ccc(C(=O)C2CCCN(Cc3cc4ccccc4[nH]3)C2)cc1 (stereo unspecified),-104.5*,14.6%,-18.2,u,11.8%,-14.9%
CC(Cc1ccccc1)NCC(=O)Nc1cc(N(C)C)nc2ccccc12 (stereo unspecified),-100.3*,4.7%,2.0,-5.5%,10.0%,-27.1%
CCOC(=O)C1=C(N)Oc2c(c(=O)oc3ccccc23)C12C(=O)N(C)c1ccccc12 (stereo unspecified),-5.7,6.9%,2.8,9.7%,3.6%,-0.5%
O=C1NCN(c2ccccc2)C12CCN(C(c1ccnc3ccccc13)c1nnnn1-c1ccc3c(c1)OCCO3)CC2 (stereo unspecified),x,-7.3%,x,-17.8%,2.8%,2.9%
O=C(c1cc([N+](=O)[O-])ccc1N1CCNCC1)N1CCOCC1,-0.1,-0.4%,-2.9,-0.9%,-0.5%,5.2%
Cc1cc(/C=C2\C(=O)NC(=O)N(c3ccc(Cl)cc3)C2=O)c(C)n1-c1sc2c(c1C#N)CCCC2,-2.4,-9.3%,-1.6,50.1µM*,-11.0%,-10.1%
C/C(CC(=O)N1CCN(C=O)CC1)=N\NC(=O)c1cccc([N+](=O)[O-])c1,5.1,5.1%,1.4,5.6%,u,-1.8%
c1ccc(C(OCCN2CCN(c3ncccn3)CC2)c2ccccc2)cc1,10.3,7.5%,1.2,-20.8%,4.1%,-22.2%
C/C(CC(c1ccccc1)c1c(O)c2ccccc2oc1=O)=N\Nc1ccc([N+](=O)[O-])cc1[N+](=O)[O-] (stereo unspecified),-9.9,9.5%,x,u,3.0%,-22.2%
OC(c1cccc(Cl)c1)(c1cccc(Cl)c1)C1CN2CCC1CC2 (stereo unspecified),-86.5*,-13.6%,u,u,-1.2%,10.4%
CC(=O)O[C@H]1CC[C@@]2(C)C(=CC[C@H]3[C@@H]4CC[C@H](C(C)=O)[C@@]4(C)CC[C@@H]32)C1,7.9,-35.5%,2.5,-8.1%,-2.3%,-5.5%
SMILES,KCNH2 3.1 inh,EPAC1 ag,hERG WT inh,EPAC1 antagonist,EPAC2 ag,EPAC2 antagonist
O=P(NC(c1ccccc1)c1ccccc1)(Oc1ccccc1)Oc1ccccc1,-88.2*,3.6%,23.4,6.7%,-3.3%,-0.4%
O=C(O)CSCC(=O)N(Cc1ccccc1)c1nc(-c2ccccc2)c(-c2ccccc2)s1,-0.2,18.4%,-2.9,u,19.2%,u
COC(=O)c1cn(C(=O)c2cccc3ccccc23)c2ccccc12,13.4,9.3%,5.8,-5.8%,14.0%,8.91µM*
CCn1c(O)c(/C=N/NC(=O)c2ccncc2)c(=O)n(CC)c1=S,-1.1,56.2µM*,-4.6,69.0%,u,7.6%
COc1ccc(CN2CC=C(c3ccc(F)cc3)CC2)cc1Br,-139.2*,-8.3%,11.1,-8.5%,-12.5%,4.7%
CC(Nc1cc(C)cc(C)c1)=[N+](C)CCNS(=O)(=O)c1ccc(Cl)cc1,-94.6*,8.2%,14.7,u,-3.8%,8.6%
CC(C)(CN)CC(=O)O,8.1,-2.0%,-254.3*,-1.0%,4.3%,25.6%
O=C(Nc1cc(Cl)cc(Cl)c1)N1Cc2ccccc2-n2nncc2C1,7.0,-3.6%,-5.9,-25.2%,11.2%,4.4%
O=C1NC(=O)N(Cc2ccccc2)C(=O)/C1=C\C=C\c1ccco1,5.5,9.4%,-5.8,56.2µM*,2.7%,0.1%
O=S1(=O)CC2(N3CCOCC3)CCCCCCC21 (stereo unspecified),2.6,4.0%,-5.3,-17.2%,9.0%,2.9%
CN1CCN(Cc2cc(=O)n3ccsc3n2)CC1,-81.1*,-25.6%,6.4,u,8.6%,1.0%
Oc1c(Cl)cc(Cl)cc1CN1CCN(Cc2ccccc2)CC1,-2.7,19.8%,-0.3,-2.2%,12.4%,0.3%
C=CCN1C(=O)C2(C(C(=O)OCC)=C(N)Oc3ccccc32)c2c1c1ccccc1oc2=O (stereo unspecified),-109.0*,17.4%,-2.6,-1.0%,14.2%,-6.6%
Cc1ccccc1C(=O)Oc1cccc(Nc2ncnc3ccccc23)c1,-9.7,6.0%,3.5,u,6.7%,-0.6%
Nc1ccc2c3c(cccc13)-c1ccccc1-2,u,u,-39.7,50.7%,u,116.5%
O=c1oc2ccccc2c(O)c1C(c1ccc([N+](=O)[O-])cc1)c1c(O)c2ccccc2oc1=O,x,-14.7%,11.0,50.1µM*,-13.8%,50.1µM*
CC(C)CCOP(=O)(c1ccc(N(C)C)cc1)C(O)c1ccc(C(C)C)cc1 (stereo unspecified),2.1,-18.3%,-10.8,-13.9%,-15.3%,u
CO[C@H]1C=CCCC=CC(=O)O[C@H]([C@H](C)C(=O)CCCC2CC(=O)NC(=O)C2)C(C)=C[C@@H](C)[C@@H]1O,x,-8.8%,x,12.0%,3.0%,12.0%
